Screening results from PubChem BioAssay.
Hits are enriched below; roughly 9.2% of the tested compounds scored in any of these assays.
FLuc counter: inhibits or activates purified firefly luciferase, miR-21 counter-screen. purified FLuc, Km substrates, luminescence inhibition. Potency, µM (top dose mostly 57.5 µM), inactives show top-dose activity change, negative = inhibition, actives largely listed as inhibitors. 6.9% of 360,000 active. AID 588342. P08659;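 also: plate controls were vehicle for no effect and reference inhibitor for full effect; nearly all actives have a fitted effect of over 55% in size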
Target sequence (P08659 whole entry, looked up): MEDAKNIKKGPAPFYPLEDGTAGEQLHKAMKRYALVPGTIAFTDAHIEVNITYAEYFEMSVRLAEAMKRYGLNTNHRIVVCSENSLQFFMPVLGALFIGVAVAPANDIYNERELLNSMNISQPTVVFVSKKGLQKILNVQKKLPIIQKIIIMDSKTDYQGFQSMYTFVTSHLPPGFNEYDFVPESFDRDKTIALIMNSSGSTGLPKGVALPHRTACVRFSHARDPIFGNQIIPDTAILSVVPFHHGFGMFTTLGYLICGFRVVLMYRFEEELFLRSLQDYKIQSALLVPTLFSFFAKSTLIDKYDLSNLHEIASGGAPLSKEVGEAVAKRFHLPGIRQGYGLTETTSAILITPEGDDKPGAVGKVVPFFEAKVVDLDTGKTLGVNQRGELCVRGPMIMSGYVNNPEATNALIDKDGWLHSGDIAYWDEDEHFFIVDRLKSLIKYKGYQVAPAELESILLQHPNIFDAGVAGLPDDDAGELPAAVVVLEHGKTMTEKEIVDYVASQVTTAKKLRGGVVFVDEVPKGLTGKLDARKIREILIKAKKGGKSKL
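Biochemical qHTS of compounds, final roughly 60 µM downward over six points, against 10 nM purified firefly luciferase using Km concentrations of substrates (10 uM D-luciferin, 10 uM ATP) in Tris acetate pH 7.5 buffer; luminescence output.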
Rab9 promoter act: Rab9 promoter activation; Huh7 Rab9 promoter-luciferase reporter, luminescence, 24 h; Potency, µM (highest dose often 9.22 µM), inactives show top-dose activation, negative = inhibition, hits mostly activators; 2.8% of 320,000 active; also: % of control where 0% means no effect; nearly all actives have a fitted effect of over 60% in size
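Huh7 cells stably carrying a Rab9 promoter-luciferase reporter, 1500 cells per well in OP-MEM I with 10% FBS, treated with compound 24 hours at 37C. Luciferase activity read by luminescence after 10 minutes with Amplite reagent.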
NPC1 prom act: NPC1 promoter activation; Huh7 NPC1 promoter luciferase reporter, 24 h; Potency, µM (top dose mostly 9.22 µM), for the others: at the top dose activation, hits mostly activators; 2.4% of 320,000 active; also: % of control where 0% means no effect; nearly all actives have a fitted effect of over 60% in size
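Luminescence from an NPC1 promoter-driven luciferase reporter in stably transfected Huh7 cells was measured after 24 h compound treatment at 37 °C, followed by 10 min ambient incubation with luciferase detection reagent.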
SMN2 splice enh: enhancers of SMN2 splice variant expression; 2.8% of 210,000 active; HEK293 SMN2-luciferase splicing reporter, luminescence, 30-36 h; Potency, µM (doses to about 46.1 µM), for inactives: at the highest dose activity change, positive = activation, most hits filed as activators; also: % of control where 0% means no effect; nearly all actives have a fitted effect of over 55% in size
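qHTS luciferase splicing reporter: luminescence rises when SMN2 exon 7 is included in transfected HEK293 cells. Compound exposure lasted 30-36 h at 37C, with 4.5 mM final sodium butyrate as control, followed by a ONE-Glo read.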
ELG1 repair inh: ELG1-dependent DNA repair inhibition; AID 504467; 2.3% of 330,000 active; HEK293T ELG1-luciferase reporter, luminescence, 16 h; DNA damage induced by 5-fluorouridine; Potency, µM (top dose mostly 46.1 µM), inactives show at the highest dose activity change, negative = inhibition, usual class: inhibitors; also: % is scaled to controls: 0 for no effect and ±100 for the full control effect; nearly all actives have a fitted effect of over 55% in size
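Quantitative HTS, concentration-response format. 2,000 cells/well co-treated with 5-fluorouridine and compound, 16 hr in 5% CO2 at 37 °C; ONE-Glo luminescence read after 30 min.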
ELG1 genotoxic: genotoxicity induction in ELG1-luciferase HEK293T cells | HEK293T ELG1-luciferase reporter, luminescence, 16 h | Potency, µM (doses to about 46 µM), for inactives: at the top dose activity change, positive = activation, hits mostly activators | 1.3% of 330,000 active | AID 504466; also: % of control where 0% means no effect; nearly all actives have a fitted effect of over 60% in size
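Reporter readout depends on ELG1 protein level, which increases with genetic stress. After 16 hr compound exposure at 37 °C, luciferase activity was quantified using ONE-Glo.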
* = called active by the depositor; u = inconclusive; x = no result shown. Calls follow the shape of the dose curve; as a rule, active = well fitted curve in the direction sought with a large enough effect; inconclusive = small, poorly fitted or top-dose-only effect, or another doubt; inactive = no such curve, though single readings can be large; an effect the other way counts as inactive or inconclusive. Potency is read from the fitted curve at half-maximal effect.

SMILES	FLuc counter	Rab9 promoter act	NPC1 prom act	SMN2 splice enh	ELG1 repair inh	ELG1 genotoxic
CCOC(=O)c1c(C)[nH]c(C(=O)N2CCN(C(=O)OCC)CC2)c1C	-0.9%	6.6%	-4.8%	x	0.1%	1.9%
COc1cccc(C(=O)N(Cc2ccco2)c2c(N)n(Cc3ccccc3)c(=O)[nH]c2=O)c1	-1.0%	1.4%	-2.0%	x	0.3%	-0.3%
CN(C)S(=O)(=O)N1CCC(c2ccc(F)cc2)C(COc2ccc3c(c2)OCO3)C1 (centres undefined)	-0.9%	7.5%	1.5%	-22.2%	16.4µM*	-2.8%
CC(C)(C)OC1NS(=O)(=O)OCC1NCOC(Cl)(Cl)Cl (centres undefined)	-5.7%	3.1%	-3.6%	x	-14.1%	14.8%
COc1cccc(CNC(=O)C2CCN(S(=O)(=O)c3cccc4nonc34)CC2)c1	0.1%	-0.2%	1.8%	x	-28.7%	-6.5%
Cc1ccc(C(=O)Nc2nnc(S(=O)(=O)N3CCCc4ccccc43)s2)cc1	-2.1%	x	x	x	x	x
CC(=O)C1=C(O)C(=O)N(c2ccc(Br)cn2)C1c1ccc(F)cc1 (centres undefined)	-5.5%	3.98µM*	2.24µM*	1.4%	u	u
O=C(CN1CCN(c2ccccn2)CC1)Nc1ccc2ccccc2c1	16.9µM*	20.6%	10.5%	-22.2%	u	u
Cc1cc(C)cc(NS(=O)(=O)c2ccc3[nH]c(=O)ccc3c2)c1	0.5%	-13.3%	-2.2%	x	7.4%	2.7%
Cn1c(-c2ccc(S(=O)(=O)N3CCCC3)cc2)csc1=Nc1ccc(Cl)c(Cl)c1	-0.6%	x	x	-10.6%	x	x
O=C(c1cc2c(=O)[nH]c3ccccc3c2s1)N1CCN(c2ccc(F)cc2)CC1	1.8%	x	x	-1.8%	x	x
COc1ccc(C(=O)O/N=C(\C)c2cnccn2)cc1	10.7µM*	-1.1%	-0.1%	7.4%	10.9%	2.0%
COc1ccc(N2CCN(C(=O)Cc3c(C(=O)O)c(C)cn3C)CC2)cc1	-6.9%	x	x	x	x	x
COc1ccc(NC(=O)/C=C2\SC(=O)NC2=O)cc1	12µM*	-1.3%	5.8%	23.0%	0.0%	12.0%
COc1ccc(NC(=O)N2CC[C@@]3(CCCN(C(=O)c4ccco4)C3)C2)cc1	x	x	x	-13.2%	x	x
CNC(=O)C(=O)Nc1nc(C23CC4CC(CC(C4)C2)C3)cs1	-19.1%	3.16µM*	u	x	u	13.3%
CCOc1ccc(/C=C2/Sc3ccc(C(=O)N4CCN(C(=O)c5ccco5)CC4)cc3N(C)C2=O)cc1OC	-12.2%	-7.7%	-18.5%	-72.3%	20.6µM*	-13.6%
O=C(CCC1CCCCC1=O)c1ccccc1 (centres undefined)	u	10.7%	10.3%	-8.7%	u	2.5%
COc1cc(OC)c(C(=O)O/N=C(\N)c2ccccn2)cc1OC	-4.3%	13.7%	9.6%	x	12.4%	4.5%
CCn1ccc2cc(S(=O)(=O)N3CCCN(C(=O)NCC(=O)OC)CC3)ccc21	-2.1%	x	x	x	x	x
O=C(Nc1ccccc1)Nc1cccn(Cc2c(F)cccc2Cl)c1=O	10.7µM*	u	26.0%	x	-9.2%	0.0%
Oc1ccccc1N1CCN(c2ncnc3scc(-c4ccc(F)cc4)c23)CC1	0.0%	-15.5%	-5.5%	x	9.2µM*	-17.2%
COc1ccc(C(=O)Nc2cc(C)on2)c(OC)c1	10.7µM*	3.16µM*	3.16µM*	x	u	u
COc1ccccc1NC(=S)NNC(=O)c1nn(C)c(C)c1Br	15.1µM*	0.3%	13.7%	21.8%	u	7.4%
Cc1ccc(-n2ncc3c(NC4CCCCC4)ncnc32)cc1Cl	1.07µM*	x	x	x	x	x
O=C(Cn1c(=O)n(-c2ccccc2Cl)c(=O)c2sc3ccccc3c21)NC1CCCC1	-1.8%	x	x	-3.8%	x	x
Cc1ccc(SCC(=O)Nc2ccc(N3CCN(C)CC3)c(F)c2)c(C)c1	12µM*	4.2%	11.8%	-14.5%	6.0%	2.9%
Cc1nc(SCC(=O)N2CCOCC2)c2c(C)c(C)sc2n1	0.5%	0.1%	-3.6%	x	u	-5.3%
